Most compounds without a hit are left out; they make up all but 1.6% or so of the library.
KCNQ2 block – rat KCNQ2 potassium channel inhibitors, primary screen, cell-based, CHO-K1, FluxOR thallium flux, B-score. 310,000 compounds, 1.1% hits. Potassium voltage-gated channel subfamily KQT member 2 (Rattus norvegicus), O88943. 20 min; stronger effect = lower value. AID 2156, 2009. B-score at 10 µM;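 active means fluorescence ratio B-score at most minus 3 library SDs, with starting brightness B-score within 2 library SDs, cut at about -5.5 in these data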
KCNQ2 pot – potentiators of rat KCNQ2 potassium channel; CHO-K1 KCNQ2, FluxOR thallium flux fluorescence; stronger effect = higher value; 310,000 compounds, 0.54% hits; B-score at 10 µM; AID 2239, 2010;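 active means fluorescence ratio B-score at least 3 SD of library B-scores, with initial fluorescence B-score within 3 of them, cut at about 5.3 in these data; same plate scores as AID 2156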;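 further: B-score of peak minus minimum over baseline fluorescence ratio after K+ and Tl+ stimulus; positive B-score means potentiation of KCNQ2 with more thallium influx and brighter signal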
KCNQ2 block conf – rat KCNQ2 potassium channel inhibitors, confirmation, cell-based, thallium flux; KCNQ2-expressing cells, inhibition; stronger effect = lower value; AID 493025, 2011; shares compounds with KCNQ2 block; 1,000 compounds, 57% hits; activity change, negative = inhibition, % at 10 µM;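 further: 0% = vehicle wells and values are ratio percent relative to vehicle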
KCNQ1 spec – human KCNQ1 channel inhibition, counter-screen for KCNQ2 inhibitor project, cell-based, FluxOR thallium flux; shares compounds with KCNQ2 block; KCNQ1-expressing cells, FluxOR thallium flux fluorescence; stronger effect = lower value; activity change, negative = inhibition, % at 10 µM; 1,000 compounds, 15% hits;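 active means activity change at least 3 SD of negative controls below their mean in both duplicate wells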;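 further: CHO cells stably transfected with KCNQ1 and depolarized by potassium stimulus; peak minus minimum fluorescence over baseline after thallium addition; 0% = vehicle negative control and -100% = blank without thallium stimulus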
Target sequence (P51787 whole entry, looked up): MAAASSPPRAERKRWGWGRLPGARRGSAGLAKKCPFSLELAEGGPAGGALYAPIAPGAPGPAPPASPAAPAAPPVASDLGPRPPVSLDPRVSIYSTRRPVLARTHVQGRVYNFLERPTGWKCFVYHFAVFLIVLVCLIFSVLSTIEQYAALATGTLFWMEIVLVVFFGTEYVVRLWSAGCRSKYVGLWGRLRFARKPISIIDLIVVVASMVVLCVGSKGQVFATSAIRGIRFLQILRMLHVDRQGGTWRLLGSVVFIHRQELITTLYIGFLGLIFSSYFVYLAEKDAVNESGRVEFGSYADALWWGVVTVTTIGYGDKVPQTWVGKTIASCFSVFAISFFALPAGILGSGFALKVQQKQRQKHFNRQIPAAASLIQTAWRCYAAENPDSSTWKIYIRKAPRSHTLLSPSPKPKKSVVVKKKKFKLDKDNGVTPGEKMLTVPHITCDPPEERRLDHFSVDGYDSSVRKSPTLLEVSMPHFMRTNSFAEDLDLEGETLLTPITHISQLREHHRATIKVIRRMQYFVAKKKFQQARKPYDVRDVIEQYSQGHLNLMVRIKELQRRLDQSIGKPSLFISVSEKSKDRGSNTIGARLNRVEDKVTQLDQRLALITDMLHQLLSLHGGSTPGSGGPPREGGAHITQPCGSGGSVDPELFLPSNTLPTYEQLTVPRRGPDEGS
CHO Tl ctr – thallium flux change in parental CHO cells, counter-screen for KCNQ2 inhibitor project. 1,000 compounds, 14% hits. shares compounds with KCNQ2 block. stronger effect = lower value. activity change, % at 10 µM;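 further: 0% = vehicle negative controls with stimulus buffer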
KCNQ2 patch conf – rat KCNQ2 channel inhibitors, confirmation, cell-based, automated patch clamp, single concentration. 550 compounds, 49% hits. shares compounds with KCNQ2 block. calls only at 10 µM. AID 588531, 2011. KCNQ2-expressing cells, automated patch clamp current
Active calls of the source: *; i = inactive; x = no result given; + = active, no number. Unless noted, how the calls were made is not given here.

SMILES	KCNQ2 block	KCNQ2 pot	KCNQ2 block conf	KCNQ1 spec	CHO Tl ctr	KCNQ2 patch conf
COCCn1c(-c2ccc(OC)cc2)cnc1N	i	x	x	x	x	x
CN1/C(=C\C(=O)Nc2ccc(Cl)cc2)C(C)(C)c2ccccc21	-8.1*	-8.1	-27%*	i	i	i
CCOC(=O)C(C)Sc1nc(C2CC2)cc(C(F)(F)F)c1C#N (configuration not stated)	-6.9*	-6.9	i	i	i	x
CCS(=O)(=O)N1CCC(C(=O)NCc2cccc(OC)c2)CC1	i	0.09	x	x	x	x
Cc1ccc(S(=O)(=O)C2(C(=O)N3CCN(c4ccccc4F)CC3)CC2)cc1	i	x	x	x	x	x
COc1ccc(-c2nc(CSCC(=O)NC3CCCc4ccccc43)c(C)o2)cc1 (configuration not stated)	-7.3*	-7.3	-29%*	i	i	+
CC(NC(=O)CC12CC3CC(CC(C3)C1)C2)C(=O)O (configuration not stated)	i	1.2	x	x	x	x
COc1cc(/C=N/N=C(N)N)ccc1OCc1ccc(Cl)cc1	-9.4*	-9.4	i	i	i	x
O=C(NC(=S)Nc1ccc(Cl)cc1)c1ccccc1	i	x	x	x	x	x
O=C(N/C=C\c1ccccc1)NCc1ccc(Cl)cc1	-7*	-7	i	i	i	x
N#C/C(=C\c1c[nH]c2ccccc12)C(=O)NC1CCCC1	i	x	x	x	x	x
COc1ccc(Cl)cc1N1C(=NC(=O)C2CCCO2)SC2CS(=O)(=O)CC21 (configuration not stated)	i	0.7	x	x	x	x
COc1ccc(C(=O)N/C(=C\c2ccco2)C(=O)OCc2ccco2)cc1	i	1.3	x	x	x	x
CS(=O)(=O)c1ccc2nc(NC(=O)c3ccco3)sc2c1	i	0.64	x	x	x	x
Oc1ccccc1-n1c(-c2ccccc2)ccc1-c1ccccc1	i	x	x	x	x	x
Cc1nc2c(-c3ccccc3)c(C)nn2c(N)c1-c1ccccc1	-7.5*	-7.5	-34%*	i	i	i
COc1ccc(S(=O)(=O)Nc2cc(S(=O)(=O)c3ccccc3)c(O)cc2C)cc1	i	0.29	x	x	x	x
Cc1ccc(S(=O)(=O)N2CCCC(C(=O)Nc3ccc(C(=O)O)cc3)C2)cc1Cl (configuration not stated)	i	0.15	x	x	x	x
COc1ccccc1NS(=O)(=O)c1cc(Cl)ccc1OC	i	0.01	x	x	x	x
NC(=O)c1[nH]cnc1N	i	1	x	x	x	x
Cc1cc2oc(C(=O)N(Cc3ccc(N(C)C)cc3)CC3CCCO3)c(C)c2cc1C (configuration not stated)	-8.6*	-8.6	-37%*	-36%*	-34%*	+
Cc1ccc(N2C(=O)C(Cl)=C(N3CCCCCC3)C2=O)c(C)c1	i	x	x	x	x	x
O=C(c1ccco1)N(CCC(c1ccccc1)c1ccco1)Cc1ccc(F)cc1 (configuration not stated)	-7.8*	-7.8	-46%*	-46%*	-42%*	+
CC/C(=N\NC(=O)c1ccc2c(c1)OCO2)C12CC3CC(CC(C3)C1)C2	i	x	x	x	x	x
CC(=O)Nc1ccc(S(=O)(=O)Nc2nc3ccccc3nc2Nc2ccc(O)c(C(=O)O)c2)cc1	i	x	x	x	x	x
SMILES	KCNQ2 block	KCNQ2 pot	KCNQ2 block conf	KCNQ1 spec	CHO Tl ctr	KCNQ2 patch conf
Cc1cccc(C)c1NC(=O)CNc1ncnc2sc(C)c(C)c12	i	1.1	x	x	x	x
COc1ccc([C@H]2[C@H]3C=CC[C@@H](C)[C@@H]3C(=O)N2Cc2ccccc2)cc1Cl	i	x	x	x	x	x
CCn1c(C)c(C)c2cc(C(=O)N3CCCC3)ccc21	i	0.37	x	x	x	x
COc1ccc(-n2c(=O)c3c4c(sc3n(CC(=O)NC3CCCC3)c2=O)CCCC4)c(OC)c1	-6.7*	-6.7	i	i	i	x
COc1ccc(S(=O)(=O)N2CCCC2)cc1OC	i	0.02	x	x	x	x
CCn1c(=O)c(C(=O)NCc2ccccc2Cl)c(O)c2ccccc21	-8.4*	-8.4	-36%*	-37%*	-23%*	i
Cc1ccc(NC(=O)C(Nc2ccccc2)c2ccccc2)cc1 (configuration not stated)	i	x	x	x	x	x
Cc1ccc(C(=O)c2cc([N+](=O)[O-])ccc2N2CCCCC2)cc1C	i	x	x	x	x	x
Cc1ccc(S(=O)(=O)N(Cc2c(F)cccc2Cl)C(=O)N2CCN(C)CC2)cc1	i	x	x	x	x	x
COc1ccc(CCC(C)NCc2ccccc2OC)cc1 (configuration not stated)	i	1	x	x	x	x
CCOc1ccc(/C=N/NC(=O)CNC(=O)c2ccc(S(=O)(=O)N3CCOCC3)cc2)cc1	i	1.2	x	x	x	x
CCN(CC(=O)Nc1ccccc1C(F)(F)F)C(=O)c1cc(-c2ccccc2)nn1-c1ccccc1	-9.3*	-9.3	i	i	i	x
Cc1nnc(C)n1/N=C/c1cc(Br)ccc1O	i	x	x	x	x	x
CC(C)C[C@H](NC(=O)c1nc[nH]c1C(=O)N(C)Cc1ccccc1)C(=O)OC(C)(C)C	i	x	x	x	x	x
CCOC(=O)c1sc(=S)n(CC)c1NC(=O)c1ccccc1	i	2.1	x	x	x	x
CC(CN1C(C)CCCC1C)OC(=O)c1cccc(Br)c1 (configuration not stated)	i	0.02	x	x	x	x
CCOC(=O)N1CCC(n2c(SCC(=O)NCCC3=CCCCC3)nc3ccccc3c2=O)CC1	-7.5*	-7.5	i	i	i	x
Cc1cc(C)c(C(=O)COC(=O)C2CCN(c3ccc(C(F)(F)F)cn3)CC2)cc1C	-10*	-10	i	i	i	x
Cc1ccc(C(=O)CSc2nnc(COc3ccc(C#N)cc3)n2-c2ccccc2)cc1	i	0.91	x	x	x	x
CC(C#Cc1c([C@@H](C)Oc2ccccc2)nnn1Cc1ccccc1)Oc1ccccc1 (some centres not stated)	-6.3*	-6.3	x	x	x	x
COc1ccc(C(=O)C(OC(=O)c2ccccc2)c2ccccc2)cc1 (configuration not stated)	-7*	-7	i	i	i	x
CCN1CCN(CCCN(Cc2cccs2)C(=S)Nc2ccccc2C)CC1	i	x	x	x	x	x
CCC(=O)N(CCC(c1ccc(C)cc1)c1ccco1)Cc1ccco1 (configuration not stated)	-10*	-10	i	i	i	x
Cc1cccc(N2CCN(C(=O)C34CC5CC(CC(C5)C3)C4)CC2)c1C	-7.3*	-7.3	-20%*	i	i	i
Cc1cccc2nc(CNC(=O)C3CCC(=O)N(Cc4ccccc4F)C3)cn12 (configuration not stated)	i	0.02	x	x	x	x
Cc1c(-c2ccccc2)nc2ccccc2c1C(=O)O	i	2.1	x	x	x	x
CCOC(=O)c1cnc2ccc(C)cc2c1Sc1ccccc1	-7.1*	-7.1	-28%*	i	i	+

Screening data deposited in PubChem by Johns Hopkins Ion Channel Center.
